This note sets out measurements from PubChem BioAssay AID485270 (The Scripps Research Institute Molecular Screening Center, 2010).

Screen size: about 330,000 compounds; about 5,800 (1.8%) were called active. What follows is part of a selection rich in actives, with near analogues and random picks from the rest. Unmarked numbers belong to inactive results. Rule as the data show it: active = inhibition mostly above about 38% (no sharp cut-off); inactive = mostly below about 40%.

The target of the experiment is Orexin/Hypocretin receptor type 1 (Homo sapiens) (UniProt O43613). The experiment is described as follows: blocks the human orexin 1 receptor (AID 485270).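 Also: 0% = agonist challenge alone and 100% = reference antagonist.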 To be noted: OX1R-expressing cells, FRET antagonist read-out; at 6.6 µM; active compounds read high.
Sequence of Orexin/Hypocretin receptor type 1 (Homo sapiens) (O43613 whole entry, looked up): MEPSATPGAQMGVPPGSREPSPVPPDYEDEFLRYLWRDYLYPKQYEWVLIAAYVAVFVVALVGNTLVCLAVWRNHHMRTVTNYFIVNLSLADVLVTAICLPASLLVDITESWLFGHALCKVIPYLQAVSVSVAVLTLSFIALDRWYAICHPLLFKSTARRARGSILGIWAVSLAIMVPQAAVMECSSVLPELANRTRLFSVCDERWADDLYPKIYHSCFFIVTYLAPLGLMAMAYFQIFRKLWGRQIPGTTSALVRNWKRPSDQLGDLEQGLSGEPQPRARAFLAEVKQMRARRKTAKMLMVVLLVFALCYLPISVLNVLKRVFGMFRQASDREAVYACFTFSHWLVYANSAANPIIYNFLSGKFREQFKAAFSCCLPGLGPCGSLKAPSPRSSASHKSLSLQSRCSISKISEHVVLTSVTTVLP
As usually defined, the inhibition is the relative decrease from the control value, in per cent. For the molecule `Cc1onc(-c2c(F)cccc2Cl)c1C(=O)OCC(=O)N1C(C)CCCC1C` (stereo not given), the inhibition is 17.2%. Under `CCN1/C(=C/c2ccc3ccc(C)cc3[n+]2CC)Sc2ccccc21` stands 38.5%; under `CNc1ccc([N+](=O)[O-])cc1C(=O)O`, 17.5%; under `O=C(CN1CCCC1)N1CCN(c2ccccc2)CC1`, 3.2%.

On to `CN(C(=O)COC(=O)Cc1ccccc1[N+](=O)[O-])C1CCS(=O)(=O)C1` (stereo not given), for which the inhibition is 3.39%.

In the case of `CC(=O)Nc1ccc(Nc2c([N+](=O)[O-])cc(S(C)(=O)=O)cc2[N+](=O)[O-])cc1`, the inhibition was 98% (active).

Take `Cc1cc(NC(=O)CSc2nccn2-c2ccc([N+](=O)[O-])cc2)no1`: the inhibition was 70.4% (active).

As for `COc1cccc(CNS(=O)(=O)c2ccc3c(c2)CC(C)N3C(=O)C2CCC2)c1` (stereo not given), the inhibition is 53.7% (active). The same measure for `Cc1ccnc(-n2sc3ccccc3c2=O)n1`: 15.6%; for `Cc1ccc(CNC(=O)COC(=O)C2CCC2)cc1`: 8.9%. Take `O=C(O[C@@H]1[C@H](Cc2ccccc2)NS(=O)(=O)[C@H]2C[C@@H]3C=C[C@]12O3)c1ccccc1Br`: the inhibition is 52.4% (active). Under `COc1cc(NC(=O)c2[nH]cnc2C(N)=O)cc(C(=O)Nc2cccc(C(F)(F)F)c2)c1` stands 33.6%; under `COC(=O)CSc1snnc1-c1ccc(Cl)c(Cl)c1`, 33.7%. The same measure for `Cc1cc2nc3c(=O)n(Cc4ccccc4)c(=O)[nH]c3nc2cc1N`: 14.8%. Take `NS(=O)(=O)c1cccc(NC(=O)COC(=O)c2cc([N+](=O)[O-])ccc2N2CCCC2)c1`: the inhibition was 14.8%.

Take `Cc1ccc2c(c1)c1ncn(CCC3=CCCCC3)c(=O)c1n2C`: the inhibition was 18.4%. The same measure for `COc1cc(C(=S)N2CCOCC2)cc(OC)c1OC(=O)c1cc([N+](=O)[O-])c(C)c([N+](=O)[O-])c1`: 8.29%; for `COC(=O)N/N=C/c1ccc(/C=N/NC(=O)OC)cc1`: 48.6%. Under `COc1ccc(CCNC(=O)COC(=O)c2cnc(Cl)c(Cl)c2)cc1` stands 8.28%; under `CCn1c(SCC(=O)c2ccc3ccccc3c2)nnc1-c1cccs1`, 79.6% (active); under `Cc1c(NC(=S)Nc2ccccc2)c(=O)n(-c2ccccc2)n1C`, 6.12%. For the molecule `Cc1ccc(-c2cccc([C@H]3[C@@H]4C=CC[C@@H](C)[C@@H]4C(=O)N3Cc3ccccc3)c2)cc1`, the inhibition is 5.7%. Take `Cn1nccc1C(=O)NC1CCCc2c1cnn2-c1ccccc1F` (stereo not given): the inhibition is 26.4%.

Consider `CC1CCCCC12NC(=O)N(CC(=O)OCc1c(F)cccc1Cl)C2=O` (stereo not given), for which the inhibition is 11.8%. As to `Cc1c(C(=O)OCC(=O)N(CCC#N)c2ccccc2)oc2c1ccc1ccccc12`, the inhibition was 60.1% (active).

On to `Cc1ccc(NC(=O)CSc2nnc(CNC(=O)c3ccccc3F)o2)cc1Cl`, for which the inhibition is 13.1%. Under `CCCCN(C)CCNC(=O)C1CCCN(S(=O)(=O)c2cccc3nsnc23)C1` (stereo not given) stands 26.9%; under `COCCNc1nc(-c2ccccc2)nc2c1oc1ccccc12`, 19.4%. As for `Cn1cccc1C(=O)OCC(=O)c1ccc(Br)s1`, the inhibition was 5.79%. As for `COc1cc(OC)cc(-c2sc3ccc(OC)cc3c2-c2ccc3cc[nH]c3c2)c1`, the inhibition was 18.3%. Under `COc1ccc(NC(=O)C2CCCN(S(=O)(=O)c3cccc4cccnc34)C2)cc1` (stereo not given) stands 4.36%; under `COc1ccc(-c2nc3cc(C)ccn3c2NC2CCCCC2)cc1SC1CCCCC1`, 11.5%. Under `COCC(C)n1c(SCc2ccc(C(=O)OC)o2)nc2ccccc2c1=O` (stereo not given) stands 29.3%. Under `COc1ccc(-c2sc3ccc(OC)cc3c2C#Cc2ccccn2)cc1` stands 8.84%; under `O=C(Nc1cccc(S(=O)(=O)NC2=NCCC2)c1)c1ccc(F)cc1F`, 3.06%; under `NS(=O)(=O)c1ccc(CCNC(=O)c2ccc([N+](=O)[O-])cc2[N+](=O)[O-])cc1`, 138% (active). For `COc1cc2ccccc2cc1C(=O)Nc1ccc(N2CCOCC2)cc1`, the inhibition is 63.5% (active). The same measure for `COc1cccc2sc3cc(NCC[C@@H]4CCCN4C)ccc3c(=O)c12`: 20.1%. Under `COc1ccc(S(=O)(=O)N(C)C[C@@H]2Oc3ccc(NC(=O)Nc4c(C)noc4C)cc3C(=O)N([C@H](C)CO)C[C@@H]2C)cc1` stands 5.98%; under `O=C(CC1SCCNC1=O)Nc1ccc(Cl)c(Cl)c1` (stereo not given), 10.1%. The same measure for `COC(=O)c1ccc(/C=N/NC(=O)C(=O)N2CCCCCC2)cc1`: 44.8%; for `Cn1c(/C(C#N)=C2/CCCCCN2)nc2ccccc21`: 11.5%.

For `COc1ccc(C(CNC(=O)c2cccc(S(=O)(=O)Nc3ccccc3Cl)c2)N2CCOCC2)cc1` (stereo not given), the inhibition is 34.6% (active). For the molecule `COc1ccc([N+](=O)[O-])cc1NC(=O)CCc1ccccc1`, the inhibition is 28.9%.

`O=C(/C=C/c1ccco1)Nc1ccc(Oc2ccccc2)cc1`: the inhibition was 62.7%.

Consider `O=C(Nc1nnc(-c2ccccc2)o1)c1cccc(S(=O)(=O)N2CCOCC2)c1`, for which the inhibition was 13.1%. In the case of `O=[N+]([O-])c1ccccc1Nc1ccc(O)cc1`, the inhibition was 50.7%.

Take `CCNC(=S)N1CCN(S(=O)(=O)c2ccc(Cl)s2)CC1`: the inhibition is 13.3%. Under `COc1ccc(C(=O)O)cc1S(=O)(=O)NC1CCN(Cc2ccccc2)CC1` stands 2.69%. Turning to `CN=C(Nc1cccc(S(=O)(=O)N2CCOCC2)c1)c1ccccc1`, the inhibition is 2.1%. For the molecule `Cc1cccc(NC(=O)C2CCCN2S(=O)(=O)c2ccc(F)cc2)c1C` (stereo not given), the inhibition was 50% (active). Under `COc1ccc2[nH]c3c(c2c1)CCN1C(=O)C(CC(=O)NCCCN(C)C)C[C@H](C(=O)N2CCOCC2)[C@@]31CCC1CCCC1` (stereo not given in full) stands -1.98%; under `CN(CC(=O)O)S(=O)(=O)c1ccc2oc3ccccc3c2c1`, 7.24%.

Consider `O=C1C=CN2CCCC2CC1` (stereo not given), for which the inhibition is 13.3%. As to `CCOc1ccc(Br)cc1S(=O)(=O)Nc1ccc(S(=O)(=O)Nc2cc(C)on2)cc1`, the inhibition was -0.05%. The same measure for `N#C/C(=C\c1ccc(-c2cccc([N+](=O)[O-])c2)o1)C(=O)NCCN1CCOCC1`: 43.6%; for `Cc1ccc2cccc(O)c2[n+]1[O-]`: 53.1% (active); for `C[C@@H](CN1CCC[C@H]1CN1C(N)=NC[C@@H]1Cc1ccccc1)N1C[C@@H](Cc2ccccc2)N(CCCC2CCCC2)C1=N`: 11.4%. Under `CCCCNc1c(-c2ccc(OC)c(Sc3ccc(OC)cc3)c2)nc2ccc(Cl)cn12` stands 13.3%; under `O=C(O)C1CCN(c2ccc([N+](=O)[O-])cc2[N+](=O)[O-])CC1`, 40.7% (active). Consider `O=C1CN(C(=O)COC(=O)/C=C/c2ccc(F)cc2)c2ccccc2N1`, for which the inhibition is 6.47%. The same measure for `CCOc1ccc(N2CC(C(=O)NCc3ccccn3)CC2=O)cc1` (stereo not given): 13.1%. With `O=C(Nc1cccnc1)c1ccc(Cl)cc1[N+](=O)[O-]`, the inhibition was 22.6%.

For the molecule `Cc1ccccc1N1CC(C(=O)Nc2ccc(S(=O)(=O)N3CCCC3)cc2)CC1=O` (stereo not given), the inhibition is 15.4%. The same measure for `Cc1ccc(NC(=O)CN(C)C(=O)c2ccc(Cl)c(S(=O)(=O)NCc3ccco3)c2)cc1`: 4.72%.

With `COC(=O)N/N=C/c1c[n+]([O-])c2ccccc2[n+]1[O-]`, the inhibition was 101% (active). The same measure for `Cc1noc(C)c1NC(=O)Nc1cccc2c1O[C@H](CN(C)S(=O)(=O)c1c(C)noc1C)[C@@H](C)CN([C@H](C)CO)C2=O`: -0.11%. On to `Cc1ccc(S(=O)(=O)N2CCCC(C(=O)N3CCN(C)CC3)C2)cc1` (stereo not given), for which the inhibition is 16.7%. The same measure for `CCOC(=O)CSc1ccccn1`: 2.08%. The same measure for `Cc1c(/C=N/N2C(=O)C3C4C=CC(C4)C3C2=O)c2ccccc2n1C` (stereo not given): 1.17%; for `CC(C)(C)c1cc[n+](-c2[nH]c(=O)sc2/C=N/N=C(\[O-])c2ccccc2)cc1`: 59.4% (active). Take `C[C@@H]1CN([C@H](C)CO)C(=O)c2cc(NC(=O)NC3CCCCC3)ccc2O[C@H]1CN(C)S(C)(=O)=O`: the inhibition is 0.78%. As to `CC(OC(=O)c1cc2ccccc2[nH]1)C(=O)N(C)c1ccccc1` (stereo not given), the inhibition is 5.48%.

`CSc1ccccc1OCc1cc(C(=O)N2C[C@H]3CC[C@H]2C3)no1`: the inhibition was 38.3%. On to `COc1ccccc1N(CC(=O)N1CCCCC1)S(=O)(=O)c1ccccc1`, for which the inhibition is 13.9%. As to `O=C(Nc1ccc(Cl)c(Cl)c1)N1CC=C(c2ccccc2)CC1`, the inhibition was 56.1% (active).

Turning to `COc1cccc(/C=N/NC(=O)c2[nH]nc3c2CCc2ccccc2-3)c1O`, the inhibition is 75.7% (active).

In the case of `COc1ccc2sc(-c3ccc(N(C)C)cc3)c(-c3ccc4cc[nH]c4c3)c2c1`, the inhibition was 9.19%. For `CCN(CC)C(=O)[C@H]1C[C@H](CC(=O)NCC23CC4CC(CC(C4)C2)C3)C(=O)N2CCc3c([nH]c4cc(CCC(=O)N(C)C)ccc34)[C@]12C`, the inhibition is 5.23%. On to `O=S(=O)(Nc1ncnc2sccc12)c1cccc(F)c1`, for which the inhibition is 3.31%. As for `Cc1c(Br)ccc(NC(=O)COc2ccccc2C(N)=O)c1C`, the inhibition was 1.89%. The same measure for `O=C(CN1C(=O)c2cccc3cccc(c23)C1=O)N1CCCCC1`: 79.7% (active); for `Cc1ccc(S(=O)(=O)N2CCCCC2)cc1NC(=O)CCNC(=O)c1ccccc1`: 2.26%. With `CC(C)(C)c1cc(C(=O)N/N=C/c2ccc([N+](=O)[O-])s2)n[nH]1`, the inhibition is 56.3% (active). On to `Cc1ccc(NS(=O)(=O)c2ccc(C(C)C)cc2)cc1S(=O)(=O)N1CCOCC1`, for which the inhibition was 1.43%.
